In the library only some 0.32% were active in any assay of this set; here they are far more common.
SNCA expr inhib = Primary qHTS assay for inhibitors of alpha-synuclein gene (SNCA) expression. actives 0.17% (n = 140,000). AID 1671194, 2021. HEK-293 SNCA-luciferase knock-in, luminescence, 24 h. Potency, µM (doses to about 57.2 µM), inactives show at the highest dose activity change, negative = inhibition, usual class: inhibitors;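 also: plate controls were DMSO cells for no effect and cell-free wells for full effect; nearly all actives have a fitted effect of over 45% in size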
GPT2 inh = Primary qHTS assay for inhibitors of Glutamate pyruvate transaminase 2 (GPT2); Alanine aminotransferase 2 (Homo sapiens), Q8TD30; Recombinant GPT2, coupled pyruvate oxidase/HRP Amplex Red fluorescence; Potency, µM (doses to about 57.7 µM), for inactives: top-dose activity change, negative = inhibition, hits mostly inhibitors; actives 0.25% (n = 100,000); also: nearly all actives have a fitted effect of over 60% in size
Target sequence (Q8TD30 whole entry, looked up): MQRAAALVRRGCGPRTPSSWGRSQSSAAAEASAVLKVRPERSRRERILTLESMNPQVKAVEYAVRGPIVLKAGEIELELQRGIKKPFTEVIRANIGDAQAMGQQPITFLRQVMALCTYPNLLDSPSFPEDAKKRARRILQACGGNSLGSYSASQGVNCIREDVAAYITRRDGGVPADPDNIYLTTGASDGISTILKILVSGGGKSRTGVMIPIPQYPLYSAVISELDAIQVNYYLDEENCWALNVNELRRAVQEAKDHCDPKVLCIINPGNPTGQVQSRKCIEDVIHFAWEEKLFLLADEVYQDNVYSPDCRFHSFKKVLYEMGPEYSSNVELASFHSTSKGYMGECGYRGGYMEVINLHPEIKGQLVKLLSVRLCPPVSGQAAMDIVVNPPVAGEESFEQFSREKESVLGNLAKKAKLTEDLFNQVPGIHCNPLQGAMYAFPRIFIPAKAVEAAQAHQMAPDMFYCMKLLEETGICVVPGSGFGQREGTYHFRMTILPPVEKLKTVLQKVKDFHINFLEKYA
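Fluorescence of coupled pyruvate oxidase/HRP/Amplex Red system (50uM Amplex, 30 min, dark) reports pyruvate formed by GPT2. Enzyme reaction: 10ng/uL GPT2, 2mM L-alanine, 250uM a-KG, 30 min room temperature, pH 7.5; 50uM AOA control.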
HEK293 viab = GF-AFC viability counterscreen for inhibitors of alpha-synuclein gene (SNCA) expression | HEK-293-SNCA-luc viability, GF-AFC fluorescence, 24 h | Potency, µM (series often up to 57.1 µM), for inactives: at the top dose activity change, negative = cytotoxicity, actives largely listed as cytotoxic | actives 0.12% (n = 150,000) | AID 1671193, 2021;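 also: 0% = DMSO-treated cells and -100% = medium-only wells without cells; nearly all actives have a fitted effect of over 30% in size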
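HEK-293-SNCA-luc cells (1500/well) plated 24 h, then exposed 24 h to a dilution series; GF-AFC added 30 min at 37C, fluorescence 405/540 nm; normalised to medium-only and DMSO wells, Hill fit.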
* hit, by the source's call; i = inactive; ? = inconclusive; . = no result shown; ! = repeats disagree; [ ] = dose if it differs, or a comment. Calls follow the shape of the dose curve; as a rule, active = well fitted curve in the direction sought with a large enough effect; inconclusive = small, poorly fitted or top-dose-only effect, or another doubt; inactive = no such curve, though single readings can be large; an effect the other way counts as inactive or inconclusive. Unless noted, % is scaled to controls: 0 for no effect and ±100 for the full control effect; potency is read from the fitted curve at half-maximal effect.

SMILES	SNCA expr inhib	GPT2 inh	HEK293 viab
O=C(NCc1ccccc1Cl)C1CCCN(Cc2cccc(-c3ccc(F)cc3F)c2)C1 (stereo unspecified)	-3.6%	-2.5%	-17.9%
Cc1cccc(NC(c2cccc(Cl)c2)c2ccc3cccnc3c2O)n1 (stereo unspecified)	8.91µM*	.	-4.0%
O=C(NC1CCN(c2ccnc3ccnn23)CC1)c1ccccc1	-13.7%[87.6 µM]	i	11.8%[87.6 µM]
COc1ccc(CC(=O)N[C@H]2C[C@@H](c3nc(-c4ccc5ccccc5c4)no3)N(C)C2)cc1	59.0%	i	-3.2%
O=C(NC[C@H]1Cn2c(-c3ccc(Cl)cc3)cnc2CO1)Nc1ccccc1	-0.7%[87.6 µM]	i	-30.0%[87.6 µM]
COc1ccc(NC(=O)NCC2CCCN(C(C)C)C2)cc1OC (stereo unspecified)	-3.8%	i	2.9%
CCOc1ccc(S(=O)(=O)Nc2nc3ccccc3nc2Nc2ccc(OC)cc2)cc1	1.6%	.	-7.8%
CCN1c2cc(C(=O)Nc3cccc(SC)c3)ccc2C(=O)N2CCCCCC21 (stereo unspecified)	?	i	1.3%[12.5 µM]
CC1=C[C@@H](CN2CCN(c3ncccn3)CC2)[C@H](C(C)C)C[C@H]1Cc1nnc(-c2ccc(N(C)C)cc2)o1	?	-18.8%	?
COc1ccc(S(=O)(=O)Nc2cccnc2Nc2ccc(O)cc2)cc1	3.3%	21.7µM*!	?
Cc1cnc(C(=O)N2CCOc3ccc(CN4CCCCCC4)cc3C2)cn1	25.7%	i	-3.0%
C[C@H](C(=O)N1CCCC1)C1CC[C@@]2(C)Cc3sc(-c4ccccc4)nc3[C@@H](C)[C@@H]2[C@H]1O (stereo partly specified)	4.47µM*	1.6%	2.2%
Cc1ccc(S(=O)(=O)c2nc(-c3cccs3)oc2SC(C)C)cc1	19.6%	.	1.6%
CNC(=O)c1cccc(Nc2ncc3c(n2)CN([S+](=O)([O-])c2cccc(OC)c2)CCN3)c1	-21.9%	i	-18.6%
CC1=C[C@@H](CNC(=O)c2cnccn2)[C@H](C(C)C)C[C@H]1Cc1nc2ccc(C)cc2[nH]1	-29.7%[87.6 µM]	-2.1%[88.5 µM]	39.8µM*
COc1ccc2[nH]cc(CCNC(C)=O)c2c1	-6.5%	?	0.8%
COc1ccc(NC(=O)c2cnc[nH]2)cc1	14.1µM*	.	-11.9%
Cc1cccc(CN2CC[C@@H]3OCC(=O)N(Cc4ccccc4)[C@H]3CC2)c1	7.2%[87.6 µM]	-12.3%[88.5 µM]	1.4%[87.6 µM]
O=C(NCCc1ccc(Cl)cc1)c1nc(-c2cccnc2)c2ccccn12	-25.6%	-15.2%	?
CC(=O)NCCc1c[nH]c2ccc(O)cc12	-8.0%	3.16µM*	-1.4%
COc1ccc(-c2nc(S(=O)(=O)c3ccc(Cl)cc3)c(NCc3ccccc3)o2)cc1	13.2%	.	2.3%
CCOC(=O)c1cc(-c2ccc(C)cc2)n(CCC(=O)Nc2nc3c(C)cccc3s2)c1C	14.1µM*	.	-11.4%
COc1ccc2c(c1)c1c(c(=O)n(Cc3ccccc3)c(=O)n1Cc1ccccc1Cl)n2C	3.16µM*	.	-1.0%
COc1ccc(CCC(=O)c2c(O)cc(O)cc2O[C@@H]2O[C@H](CO)[C@@H](O)[C@H](O)[C@H]2O)cc1	.	?	11.6%[23.9 µM]
CC1=C[C@@H](CNC(=O)c2cnccn2)[C@H](C(C)C)C[C@H]1Cc1nc2ccc(F)cc2[nH]1	-21.9%[87.6 µM]	i	?
SMILES	SNCA expr inhib	GPT2 inh	HEK293 viab
Cc1ccc(Nc2ccnc(N3CCC(C(=O)Nc4ccccc4Cl)CC3)n2)cc1	1.7%	-0.1%	-7.2%[12.5 µM]
C[C@H](C(=O)N1CCCC1)[C@@H]1CC[C@@]2(C)Cc3sc(-c4ccsc4)nc3[C@@H](C)[C@@H]2[C@H]1O	5.62µM*	-4.2%	5.5%
Cc1ccc(C(Nc2ccccn2)c2ccc3cccnc3c2O)cc1 (stereo unspecified)	?	.	-19.1%
O=S(=O)(c1ccccc1)c1nc(-c2ccc(F)cc2)oc1N1CCOCC1	44.9%	.	-11.5%
Cc1ccc(-n2[nH]c(C)c(N=Nc3cccc(-c4cccc(C(=O)O)c4)c3O)c2=O)cc1C	-0.8%	1.93µM*	-18.2%
Cc1ccc(Nc2ccnc(N3CCC(C(=O)NCCCc4ccccc4)CC3)n2)cc1	?	i	0.3%[12.5 µM]
Fc1ccc(CN2CCNc3cc(Nc4ccccc4)ncc3C2)cc1F	?	2.0%[88.5 µM]	-28.7%[87.6 µM]
O=C(NCc1cccc(C(F)(F)F)c1)c1cn2cc(-c3ccc(F)cc3)sc2n1	3.7%	i	-0.2%
O=C(CNC(=O)c1ccc(-c2cccc(C(F)(F)F)c2)cc1)NCc1ccc(F)cc1	-34.3%	1.3%	-10.2%[12.5 µM]
COc1ccc(-c2cc(-c3ccc(F)cc3)cn3cncc23)cc1	-8.0%[87.6 µM]	-2.8%[88.5 µM]	-3.2%[87.6 µM]
CC(C)S(=O)(=O)c1oc(-c2cccs2)nc1S(=O)(=O)c1ccc(F)cc1	14.1µM*	.	?
COc1ccccc1Nc1ccnc(N2CCC(NC(=O)c3ccc(Cl)nc3)CC2)n1	14.5%	-11.5%	8.9%
CC1=C[C@@H](CNC(=O)c2ccccc2)[C@H](C(C)C)C[C@H]1Cc1nc2ccccc2n1C	?	-1.2%[88.5 µM]	11.2µM*
COc1cc(N2CCN(C)CC2)ccc1Nc1nc(N)c(C(=O)c2c(Cl)cccc2Cl)s1	?	?	-17.3%
O=C(C1CCN(S(=O)(=O)N2CCOCC2)CC1)N1CCC(CCOc2ccc(F)cc2)C1 (stereo unspecified)	-7.4%	-9.9%	-4.1%
CC(C)S(=O)(=O)c1oc(-c2ccc(F)cc2)nc1S(=O)(=O)c1ccccc1	?	.	2.51µM*
COc1ccc(-c2cc(N3CCCC(NC(=O)c4cc(C)cc(C)c4)C3)n[nH]2)cc1 (stereo unspecified)	-8.6%	?	-3.1%
COc1cccc(-c2nc3c([nH]2)CN(c2cc(C4CC4)ncn2)CC3)c1	6.8%	-6.5%[11.5 µM]	?
COc1ccccc1-c1cccc(C(=O)O)c1	-16.8%[87.6 µM]	-9.7%[88.5 µM]	-1.7%[87.6 µM]
COc1cc(N2CCC(O)CC2)ccc1Nc1nc(Nc2ccccc2S(=O)(=O)C(C)C)c2[nH]cnc2n1	.	17.8µM*	-23.1%
CN(c1ccccc1)c1ccc2nnc(-c3cc(C(=O)NCc4cccnc4)ccn3)n2n1	-3.9%[87.6 µM]	2.9%[88.5 µM]	-8.1%[87.6 µM]
CCS(=O)(=O)c1oc(-c2ccc(F)cc2)nc1S(=O)(=O)c1ccc(Br)cc1	?	.	15.8µM*
COc1ccc(-n2cc(-c3ccnc(NCCC4CCCN4C)n3)cn2)cc1 (stereo unspecified)	41.4%	-5.8%	-1.7%
COc1ccc2c(c1)c1c(c(=O)n(CCc3ccccc3)c(=O)n1Cc1ccccc1)n2C	1.7%	.	-17.3%
COc1ccc(C(=O)N2CCN(Cc3ccccc3-c3cccnc3)CC2)cc1	2.1%	i	-12.9%[12.5 µM]
C[C@@H]1O[C@@H](O[C@H]2[C@H](Oc3cc(O)c(C(=O)CCc4ccc(O)cc4)c(O)c3)O[C@H](CO)[C@@H](O)[C@@H]2O)[C@H](O)[C@H](O)[C@H]1O	.	7.08µM*	-1.8%
CCCCS(=O)(=O)c1oc(-c2ccc(F)cc2)nc1S(=O)(=O)c1ccccc1	?	.	14.1µM*
CC(=O)NC1(C)CN(c2ccc(OC(F)(F)F)cc2)C1	6.0%[87.6 µM]	-9.1%[88.5 µM]	4.1%[87.6 µM]
CCOC(=O)c1cc(-c2ccc(OC)cc2)n(CCC(=O)Nc2nc3ccc(OCC)cc3s2)c1C	-11.7%	.	11.6%
